Inconclusive results are not listed. Values without a mark were called inactive. The source made the active and inactive calls. Calls come from the whole dose curve; as a rule, active = well fitted cell-killing curve with a large enough effect in the repeat runs; inconclusive = weak or mixed curves, or effect the other way; inactive = flat fitted curve, though single readings scatter.

A short description of experiment [1]: cAMP Responsive Elements (CRE) small molecule antagonists, cell-based qHTS assay: qHTS cell viability counter screen (AID 2060913). Note: nearly all actives have a fitted effect of over 40% in size. Conditions: CRE-bla HEK293T viability, CellTiter-Glo luminescence, 5 h; series mostly up to 92.4 µM. The procedure, abridged:
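CRE-bla HEK293T cells were seeded in assay medium with 10% dialyzed FBS, incubated 18 hrs at 37 C, then exposed to compounds plus 0.25 uM final NKH477 for 3 hrs. Viability was read by CellTiter-Glo luminescence after 30 min, in the same wells.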
(Quantitative high-throughput screening tests each substance at several concentrations.)

Experiment [2] in a line: cAMP Responsive Elements (CRE) small molecule agonists, cell-based qHTS assay: qHTS cell viability counter screen (AID 2060914). Note: nearly all actives have a fitted effect of over 50% in size. The settings on record: CRE-bla HEK293T viability, CellTiter-Glo luminescence, 5 h; series mostly up to 92.4 µM. The method in brief: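 Cells are seeded and incubated 18 h, treated with compounds in DMSO for 3 h, read for the bla reporter, then given CellTiter-Glo; luminescence is measured after 30 min at room temperature.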
% is set by controls: 0 for no effect and ±100 for the full control effect.

Turning to `CCN(CC)C(=O)C1CN2CCc3cc(OC)c(OC)cc3C2CC1OC(C)=O` (centres undefined), the Potency entry in experiment [1] and in experiment [2] was “inactive” throughout.
As for `CCCC(C)C(=O)O` (centres undefined), the Potency result in experiment [1] and in experiment [2] was “inactive” each time.
In the case of `O=C1OC(=O)C2CC=CCC12` (centres undefined), the Potency entry in experiment [1] and in experiment [2] was “inactive” each time.
As for `CCOCC(O)COc1ccc(NC(=O)CC[S+](C)C)cc1` (centres undefined), the Potency result in experiment [1] and in experiment [2] was “inactive” each time.
For the compound `CC(COC(=O)c1ccccc1)OC(=O)c1ccccc1` (centres undefined), the Potency entry in experiment [1] and in experiment [2] was “inactive” throughout.
`CC(=O)/C(C)=C/C1C(C)=CCCC1(C)C` (centres undefined): the Potency entry in experiment [1] and in experiment [2] was “inactive” each time.
Regarding `Cc1c(NC(C)C)c(=O)n(-c2ccccc2)n1C`, the Potency entry in experiment [1] and in experiment [2] was “inactive” in each case.
Regarding `CC(=O)Nc1c(I)cc(I)c(C(=O)O)c1I`, the Potency result in experiment [1] and in experiment [2] was “inactive” each time.
Regarding `CCCCCCCCCCCCCBr`, the Potency entry in experiment [1] and in experiment [2] was “inactive” in each case.
Regarding `O=C1NC(=O)C(c2ccccc2)(c2ccccc2)N1`, the Potency result in experiment [1] and in experiment [2] was “inactive” in each case.
As to `CC(=O)c1ccc(Cl)c(Cl)c1Cl`, the Potency entry in experiment [1] and in experiment [2] was “inactive” in each case.
Regarding `CC(=O)OCC(=O)[C@@]1(O)[C@H](OC(C)=O)C[C@H]2[C@@H]3CCC4=CC(=O)C=C[C@]4(C)[C@@]3(F)[C@@H](O)C[C@@]21C`, the Potency entry in experiment [1] and in experiment [2] was “inactive” each time.
In the case of `CCCC/C=C\CCCCCCCCCC=O`, the Potency result in experiment [1] and in experiment [2] was “inactive” in each case.
For `CCCCCCCCCOCC1CO1` (centres undefined), the Potency result in experiment [1] and in experiment [2] was “inactive” each time.
Turning to `c1ccc(CN(Cc2ccccc2)Cc2ccccc2)cc1`, the Potency entry in experiment [1] and in experiment [2] was “inactive” throughout.
As for `CN(C)CCCNCCCN(C)C`, the Potency entry in experiment [1] and in experiment [2] was “inactive” each time.
For `NCCS`, the Potency result in experiment [1] and in experiment [2] was “inactive” in each case.
For `Cc1ccc(N)nc1`, the Potency result in experiment [1] and in experiment [2] was “inactive” each time.
Consider `C=C(C)CC(C)(C)C`, for which the Potency entry in experiment [1] and in experiment [2] was “inactive” each time.
For the compound `Nc1c2c(nc3c1CCC3)CCCC2`, the Potency entry in experiment [1] and in experiment [2] was “inactive” each time.
Take `C=Cc1ccncc1`: the Potency entry in experiment [1] and in experiment [2] was “inactive” in each case.
`O=C(c1ccccc1)C1CCCCC1`: the Potency entry in experiment [1] and in experiment [2] was “inactive” throughout.
In the case of `CCOCC(=O)O`, the Potency result in experiment [1] and in experiment [2] was “inactive” each time.
On to `C/C=C1\C(=O)C[C@H]2[C@@H]3CCC4=CC(=O)CC[C@]4(C)[C@H]3CC[C@]12C`, for which the Potency result in experiment [1] and in experiment [2] was “inactive” throughout.
With `COc1ccc2nc(N)sc2c1`, the Potency entry in experiment [1] and in experiment [2] was “inactive” each time.
In the case of `Nc1nc(=S)c2[nH]cnc2[nH]1`, the Potency result in experiment [1] and in experiment [2] was “inactive” each time.
As for `C=Cc1c(C)c2cc3[nH]c(cc4nc(cc5nc(cc1[nH]2)C(C)=C5CCC(=O)O)C(CCC(=O)O)=C4C)c(C)c3C=C`, the Potency result in experiment [1] and in experiment [2] was “inactive” throughout.
As for `CC(C)(C)S`, the Potency entry in experiment [1] and in experiment [2] was “inactive” in each case.
In the case of `C(/C=C/C=C/Nc1ccccc1)=Nc1ccccc1`, the Potency result in experiment [1] and in experiment [2] was “inactive” in each case.
Turning to `CCn1cc(C(=O)O)c(=O)c2cc(F)c(N3CCN(C)CC3)cc21`, the viability change, negative = cytotoxic in experiment [1] is 3.1% [at 18.9 µM]. The activity change, negative = cytotoxicity in experiment [2] was 12% [at 18.9 µM].
Consider `O=C(OCc1ccccc1)c1ccccc1O`, for which the Potency result in experiment [1] and in experiment [2] was “inactive” throughout.
Take `NC1[C@H]2CN(c3nc4c(cc3F)c(=O)c(C(=O)O)cn4-c3ccc(F)cc3F)C[C@@H]12` (some centres undefined): the Potency entry in experiment [1] and in experiment [2] was “inactive” each time.
With `Cc1ccc(N(CC2=NCCN2)c2cccc(O)c2)cc1`, the Potency result in experiment [1] and in experiment [2] was “inactive” throughout.
`CN(CCOc1ccc(CC2SC(=O)NC2=O)cc1)c1ccccn1` (centres undefined): the Potency result in experiment [1] and in experiment [2] was “inactive” each time.
Regarding `CCN(CC)CCNC(=O)c1cc(Br)c(N)cc1OC`, the Potency entry in experiment [1] and in experiment [2] was “inactive” in each case.
As to `O=C(OCC1(COC(=O)c2cccnc2)CCCC(COC(=O)c2cccnc2)(COC(=O)c2cccnc2)C1O)c1cccnc1`, the Potency entry in experiment [1] and in experiment [2] was “inactive” in each case.
Consider `CC(C)(C(=O)c1cccnc1)c1cccnc1`, for which the Potency result in experiment [1] and in experiment [2] was “inactive” in each case.
With `CCCCCN(CCCCC)C(=O)C(CCC(=O)O)NC(=O)c1ccc(Cl)c(Cl)c1` (centres undefined), the Potency result in experiment [1] and in experiment [2] was “inactive” throughout.
On to `CCOC(/C=C(\C)CCC=C(C)C)OCC`, for which the Potency result in experiment [1] and in experiment [2] was “inactive” throughout.
In the case of `CCCCCC(C)O` (centres undefined), the Potency entry in experiment [1] and in experiment [2] was “inactive” each time.
Take `COCCOCCOCCOCCO`: the Potency result in experiment [1] and in experiment [2] was “inactive” in each case.
With `CCCCN1C=CN(C)C1`, in experiment [1], the viability change, negative = cytotoxic is 7.21% [at 18.9 µM]. Besides, the activity change, negative = cytotoxicity in experiment [2] was 2.49% [at 18.9 µM].
`NC(N)=N/N=C/c1c(Cl)cccc1Cl`: the Potency entry in experiment [1] and in experiment [2] was “inactive” throughout.
For the compound `CCOC(=O)[C@H](CCc1ccccc1)N[C@H]1CCc2ccccc2N(CC(=O)O)C1=O`, the Potency result in experiment [1] and in experiment [2] was “inactive” throughout.
In the case of `CN(N=O)C(=O)N[C@@H]1[C@@H](O)[C@H](O)[C@@H](CO)O[C@@H]1O`, the Potency result in experiment [1] and in experiment [2] was “inactive” throughout.
Take `Cc1cccc(C)c1NC(=O)CN1CCN(CCCC(c2ccc(F)cc2)c2ccc(F)cc2)CC1`: the Potency result in experiment [1] and in experiment [2] was “inactive” each time.
Regarding `Nc1nc2ccccc2n1Cc1ccc(F)cc1`, the Potency result in experiment [1] and in experiment [2] was “inactive” in each case.
Consider `O=C(OCCc1ccccc1)c1ccccc1`, for which the Potency result in experiment [1] and in experiment [2] was “inactive” throughout.
For `Nc1nc(CC(=O)O)cs1`, the Potency entry in experiment [1] and in experiment [2] was “inactive” in each case.
In the case of `C[N+]1(CC2COC(c3ccccc3)(C3CCCCC3)O2)CCCCC1` (centres undefined), the Potency entry in experiment [1] and in experiment [2] was “inactive” throughout.
As for `CC(C)(C)NCCO`, the Potency result in experiment [1] and in experiment [2] was “inactive” in each case.
Turning to `CC(C)N1C(=O)c2ccccc2C1=O`, the Potency entry in experiment [1] and in experiment [2] was “inactive” throughout.
With `CCOC(=O)C1CC(=O)C(=C(O)C2CC2)C(=O)C1` (centres undefined), the Potency result in experiment [1] and in experiment [2] was “inactive” throughout.
`CC(=O)OCCC(C)C`: the Potency entry in experiment [1] and in experiment [2] was “inactive” in each case.
Turning to `COC(=O)c1ccc(C(=O)OC)c(C(=O)OC)c1`, the Potency entry in experiment [1] and in experiment [2] was “inactive” throughout.
For the compound `CN(C)CCCSc1ccccc1NC(=O)/C=C/c1ccccc1`, the Potency result in experiment [1] and in experiment [2] was “inactive” throughout.
As for `NC(=O)N1c2ccccc2CC(=O)c2ccccc21`, the Potency result in experiment [1] and in experiment [2] was “inactive” in each case.

These data come from PubChem BioAssay (Tox21).
